# Shown is part of a subset that was picked to be rich in hits.
# NOMO-1 viab = STK33 inhibitor candidate reducing NOMO-1 cell viability; NOMO-1 AML viability, CellTiter-Glo luminescence, 72 h; inhibition, % (test concentration not listed); hit rate 7.5% among 37,000; AID 2330; in the data active means inhibition above about 80%; inconclusive means no clear call, values can overlap the other calls
# PD-1 reversal = reversal of PD-1 mediated T-cell inhibition; primary human CD4 T cells, PD-L1 beads, CellTiter-Glo 96 h; activation, % (no concentration beside the values); 29,000 tested, under 10 active; AID 2316; call rule not given here
# ROS inducer = cancer cell ROS induction; U2OS ROS induction, H2DCF-DA fluorescence; ROS induction (% of piperlongumine), % at 10 µM; hit rate 2% among 46,000; in the data active means ROS induction above about 79%, passing the limit was not always enough; inconclusive means no clear call, values can overlap the other calls
# A number is an active result; i = inactive; ? = inconclusive; nt = no result given.
SMILES,NOMO-1 viab,PD-1 reversal,ROS inducer
O=C(NC1CCCC1)c1cc(=O)[nH]c2ccc(Br)cc12,nt,nt,i
COc1ccc(CN(C)C[C@H]2Oc3ccc(NC(=O)Cc4cn(C)c5ccccc45)cc3C(=O)N([C@H](C)CO)C[C@H]2C)cc1,i,i,i
COc1ccc(S(=O)(=O)Nc2cccc3c2O[C@H](CN(C)C(=O)Nc2ccc(F)cc2)[C@@H](C)CN([C@H](C)CO)C3=O)cc1,i,i,i
O=C1O[C@H](c2ccccc2)[C@H](c2ccccc2)N2[C@H]1[C@@H](C(=O)NC[C@H](O)c1ccccc1)[C@]1(C(=O)Nc3ccc(C#CC4(O)CCCCCC4)cc31)[C@H]2c1ccccc1OCCO,nt,nt,i
CC1(C)C=C(C(N)=O)C(C)(C)N1OC(=O)c1ccco1,nt,nt,i
C[C@H]1CN([C@@H](C)CO)C(=O)c2cc(NC(=O)Cc3ccccc3)ccc2O[C@@H]1CN(C)Cc1ccc(-c2ccccc2)cc1,i,i,177
CCOc1ccc2nc(N3CCCC(C(=O)Nc4ccc(C)cc4Cl)C3)sc2c1 (centres undefined),nt,nt,i
Nc1nccc(-c2ccc(NC(=O)Nc3ccccc3)cc2)n1,nt,nt,i
C/C=C(/C)C(=O)O[C@H]1[C@H](OC(=O)/C(C)=C\C)[C@]2(CO)[C@H](O)C[C@]3(C)C(=CCC4[C@@]5(C)CC[C@H](OC6OC(C(=O)O)C(O)C(OC7OC(C)C(O)C(OC8OC(CO)C(O)C(O)C8O)C7O)C6O)C(C)(C)C5CC[C@]43C)[C@@H]2CC1(C)C (some centres undefined),122,i,i
O=C(c1ccc2c(Cl)c3c(nc2c1)CCC3)N1CCCC1,nt,nt,i
C=CCOC(=O)[C@H]1[C@@H]2C(=O)O[C@@H](c3ccccc3)[C@@H](c3ccccc3)N2[C@@H](c2ccc(OCCOC(=O)[C@@H]3C[C@@H]4C(=O)NCC(=O)N4[C@@H]3c3ccc(O)cc3)cc2)[C@]12C(=O)Nc1ccc(I)cc12,nt,nt,i
COc1ccc(NC(=O)Nc2ccc3c(c2)C(=O)N([C@H](C)CO)C[C@@H](C)[C@@H](CN(C)Cc2ccc(Oc4ccccc4)cc2)O3)cc1,122,nt,i
CC1(C)CC(NC(=O)NC(=O)c2c(F)cccc2F)CC(C)(C)N1,nt,nt,i
Cc1ccc(S(=O)(=O)N(C)C[C@H]2Oc3c(NC(=O)Nc4ccc(C(F)(F)F)cc4)cccc3C(=O)N([C@H](C)CO)C[C@H]2C)cc1,85,i,i
C=C1C2CC[C@@]3(C)[C@H](c4ccoc4)OC(=O)C[C@]13O[C@H]1CC(=O)C(C)(C)C(CC(=O)OC)[C@@]21C (some centres undefined),i,nt,i
O=C(Nc1ccc(Cl)cc1)N1N=C2c3ccccc3CCC2C1c1cccs1 (centres undefined),i,i,i
C[C@@H]1CN([C@H](C)CO)C(=O)c2cccc(NC(=O)c3nc4ccccc4s3)c2O[C@H]1CN(C)Cc1ccc(-c2ccccc2)cc1,i,nt,i
O=C(Cn1cnc2c(nnn2-c2cccc(Cl)c2)c1=O)NCC1CCCO1 (centres undefined),nt,nt,i
O=C(CCn1nc(-c2ccccc2)ccc1=O)NC1CC1,nt,nt,i
CCC(=O)Oc1ccc(/C=C/c2ccccc2)cc1OC,nt,nt,i
O=c1cc(CSc2cccc3cccnc23)c2ccc(O)cc2o1,110,i,i
Oc1ccccc1-c1nnc(SCc2ccccc2)n1-c1ccccc1,nt,nt,i
O=C1CSc2ccc(C(=O)NCc3c(F)cc(F)cc3F)cc2N1,nt,nt,i
C[C@@H]1CN([C@H](C)CO)C(=O)Cc2cc(NC(=O)Nc3ccc(F)cc3)ccc2O[C@@H]1CN(C)S(=O)(=O)c1ccc(Cl)cc1,i,i,i
O=C(CC1(O)C(=O)N(Cc2ccccc2)c2ccccc21)c1cc2ccccc2oc1=O (centres undefined),105,i,i
SMILES,NOMO-1 viab,PD-1 reversal,ROS inducer
COc1cc2c(cc1OC)CN(S(=O)(=O)c1c(C)nn(C)c1C)CC2,nt,nt,i
Cc1ccccc1NC(=O)C1CC(O)CN1C(=O)OCc1ccccc1 (centres undefined),nt,nt,i
CCCN(CCC)S(=O)(=O)c1ccc(C(=O)Nc2cccc(SC)c2)cc1,?,i,i
C[C@H](CO)N1C[C@H](C)[C@H](CN(C)Cc2ccc(Cl)c(Cl)c2)Oc2ccc(NC(=O)NC3CCCCC3)cc2CC1=O,99.6,i,i
COc1ccc(CN(C)C[C@H]2Oc3ccc(NC(=O)Nc4ccc(OC)cc4)cc3CC(=O)N([C@H](C)CO)C[C@H]2C)cc1,i,nt,i
O=C(NO)c1ccc(C(=O)N/N=C/c2ccc(O)c(O)c2)cc1,nt,nt,i
C[C@H](CO)N1C[C@H](C)[C@H](CN(C)Cc2ccc3c(c2)OCO3)Oc2ccc(NC(=O)C3CCCCC3)cc2C1=O,93.5,i,i
COc1ccc(S(=O)(=O)N(C)C[C@@H]2Oc3ccc(NC(=O)Nc4ccc(C(F)(F)F)cc4)cc3CC(=O)N([C@H](C)CO)C[C@@H]2C)cc1,115,i,i
NC(=O)CSc1nnc(-c2cccs2)n1-c1ccccc1,i,nt,nt
Cc1cc(Cl)ccc1N(CC(=O)Nc1cc(Cl)cc(Cl)c1)S(C)(=O)=O,90,i,i
O=C(CCC(=O)Nc1ccc(F)cc1)Nc1ccc(F)cc1,nt,nt,i
O=C(N/N=C\c1cccc(O)c1O)c1ccccc1O,nt,nt,i
C[C@@H]1CCCCO[C@@H](CN(C)S(=O)(=O)c2cn(C)cn2)[C@@H](C)CN([C@H](C)CO)C(=O)c2cc(NC(=O)C3CCCCC3)ccc2O1,i,i,126
C[C@@H]1CCCCO[C@@H](CN(C)Cc2ccc(C(F)(F)F)cc2)[C@@H](C)CN([C@H](C)CO)C(=O)c2cc(NC(=O)Nc3ccc(C(F)(F)F)cc3)ccc2O1,107.0,i,i
O=C1CC(c2ccccc2)OC12CCCCC2 (centres undefined),nt,nt,i
C=CCNC(=O)[C@H]1[C@@H]2C(=O)O[C@@H](c3ccccc3)[C@@H](c3ccccc3)N2[C@@H](c2ccc(OCCO)cc2)[C@]12C(=O)N(C(=O)OCCOC)c1ccc(C#CC3(O)CCCCCC3)cc12,nt,nt,105
CCCCC[C@H](CC(=O)NO)C(=O)N[C@H](C(=O)N1CCC[C@H]1CO)C(C)C,107,nt,i
Cc1ccc2nc(C(F)(F)F)cc(N3CCN(/C=C(/C#N)S(=O)(=O)c4ccccn4)CC3)c2c1,nt,nt,93
Cc1cc(=O)[nH]c(SCc2nc3ccccc3[nH]2)n1,i,i,i
COc1ccc(Sc2cccs2)cc1,nt,nt,i
O=C(CSc1nc2ccccc2s1)Nc1ccncc1,nt,nt,i
C[C@@H]1CCCCO[C@H](CN(C)S(=O)(=O)c2ccc(Cl)cc2)[C@@H](C)CN([C@H](C)CO)C(=O)c2cc(NS(=O)(=O)c3ccccc3)ccc2O1,i,nt,i
C[C@@H]1CN([C@H](C)CO)C(=O)c2cccc(NC(=O)c3nc4ccccc4s3)c2O[C@@H]1CN(C)Cc1ccc(Cl)c(Cl)c1,i,i,i
CN(C)/C=N/c1nnc(SCC(=O)c2ccc(F)cc2)s1,nt,nt,i
C=CCn1c(-c2ccc(OC)cc2)csc1=Nc1ccc(Br)cc1,nt,nt,i
SMILES,NOMO-1 viab,PD-1 reversal,ROS inducer
Oc1ccc(Cl)c2cccnc12,110,nt,i
On1onc2c3cc(-c4ccccc4)nc3ccc21,114.8,i,i
COC(=O)COc1cccc(NC(=O)c2cccs2)c1,137.2,i,i
CCCCC(=O)O[C@H]1CCC2C3CCc4cc(O)ccc4C3CC[C@@]21C (some centres undefined),i,nt,i
CCc1ccc(C(Nc2cc(C)ccn2)c2ccc3cccnc3c2O)cc1 (centres undefined),111.6,i,i
CCNC(=O)c1ccc2c(c1)sc1nc(-c3ccccc3)cn12,nt,nt,i
COc1ccc(S(=O)(=O)Nc2ccc3c(c2)C(=O)N([C@@H](C)CO)C[C@@H](C)[C@@H](CN(C)Cc2ccc(C(=O)Nc4ccccc4N)cc2)O3)cc1,110,i,i
COCCOC(=O)N1C(=O)[C@@]2(c3ccccc31)[C@H](c1ccccc1OCCO)N1[C@H](c3ccccc3)[C@H](c3ccccc3)OC(=O)[C@H]1[C@@H]2C(=O)NC[C@H](O)c1ccccc1,nt,nt,348
Cn1c(CCN(Cc2ccco2)S(=O)(=O)c2ccc(Cl)cc2)n[nH]c1=S,nt,nt,i

# Assay outcomes from PubChem BioAssay.
